Source: PubChem BioAssay (NCATS)
Inconclusive results are not listed. Entries that show only a call come without a potency. Activity calls are given as the source filed them. Calls follow the shape of the dose curve; as a rule, active = well fitted inhibition curve with a large enough effect; inconclusive = small, poorly fitted or top-dose-only effect; inactive = flat fitted curve, though single readings scatter.

Experiments:
[1] = biological target: Voltage-gated inwardly rectifying potassium channel KCNH2 (Homo sapiens) (UniProt Q12809); experiment: qHTS Assay for Small Molecule Inhibitors of the Human hERG Channel Activity (AID 588834); conditions: U2OS BacMam hERG, FluxOR thallium flux fluorescence; series mostly up to 46.1 µM;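 also: lower thallium flux fluorescence means stronger hERG block; nearly all actives have a fitted effect of over 50% in size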
How it was run: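 Thallium serves as surrogate for K+ influx through BacMam-delivered hERG in U2OS cells. Compounds are added for about 10 minutes after dye loading; stimulation buffer then starts flux, monitored kinetically on FDSS.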

[2] = biological target: Luciferin 4-monooxygenase (Photinus pyralis) (UniProt P08659); experiment: Biochemical firefly luciferase enzyme assay for NPC (AID 624030); also: nearly all actives have a fitted effect of over 70% in size; conditions: purified P. pyralis luciferase, luminescence, 5 min; series mostly up to 58.6 µM
How it was run: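 Purified P. pyralis luciferase at 10 nM in 50 mM Tris Acetate (final), luminescence read within 5 minutes of enzyme addition to compounds. Activity normalised to PTC124 versus DMSO; concentration-response curves classed by r2, magnitude and activity.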
Potency is read from the fitted curve at half-maximal effect.

Voltage-gated inwardly rectifying potassium channel KCNH2 (Homo sapiens), sequence (Q12809 whole entry, looked up): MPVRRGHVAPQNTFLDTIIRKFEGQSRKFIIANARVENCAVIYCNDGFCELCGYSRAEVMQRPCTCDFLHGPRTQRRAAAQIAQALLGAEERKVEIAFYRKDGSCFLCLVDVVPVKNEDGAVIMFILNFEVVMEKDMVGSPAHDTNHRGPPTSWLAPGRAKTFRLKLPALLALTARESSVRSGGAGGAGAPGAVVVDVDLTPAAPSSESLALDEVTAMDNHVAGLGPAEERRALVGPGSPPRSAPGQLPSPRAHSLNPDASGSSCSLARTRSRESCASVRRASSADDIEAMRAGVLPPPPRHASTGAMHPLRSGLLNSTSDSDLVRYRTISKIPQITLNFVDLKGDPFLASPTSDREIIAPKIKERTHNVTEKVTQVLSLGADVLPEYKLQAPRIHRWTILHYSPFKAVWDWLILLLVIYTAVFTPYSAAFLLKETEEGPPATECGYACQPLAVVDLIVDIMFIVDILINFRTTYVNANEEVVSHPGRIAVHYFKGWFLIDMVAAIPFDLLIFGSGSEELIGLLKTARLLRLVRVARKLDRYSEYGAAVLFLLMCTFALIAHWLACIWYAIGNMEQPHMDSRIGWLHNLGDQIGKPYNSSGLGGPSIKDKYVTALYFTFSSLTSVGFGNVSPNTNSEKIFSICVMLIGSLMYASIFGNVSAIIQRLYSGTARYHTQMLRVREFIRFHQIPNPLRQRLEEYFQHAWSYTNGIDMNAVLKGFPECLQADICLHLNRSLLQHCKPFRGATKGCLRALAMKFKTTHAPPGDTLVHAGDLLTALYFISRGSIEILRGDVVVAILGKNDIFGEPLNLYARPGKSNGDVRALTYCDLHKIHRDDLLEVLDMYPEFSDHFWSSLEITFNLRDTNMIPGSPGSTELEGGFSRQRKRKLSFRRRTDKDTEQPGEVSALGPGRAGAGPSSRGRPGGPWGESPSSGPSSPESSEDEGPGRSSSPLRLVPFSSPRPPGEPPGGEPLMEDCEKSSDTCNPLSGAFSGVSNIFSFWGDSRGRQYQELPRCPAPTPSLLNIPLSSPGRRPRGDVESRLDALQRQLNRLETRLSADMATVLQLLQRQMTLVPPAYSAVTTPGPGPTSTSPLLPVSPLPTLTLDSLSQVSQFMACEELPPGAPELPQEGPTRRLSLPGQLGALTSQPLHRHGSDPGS
Luciferin 4-monooxygenase (Photinus pyralis), sequence (P08659 whole entry, looked up): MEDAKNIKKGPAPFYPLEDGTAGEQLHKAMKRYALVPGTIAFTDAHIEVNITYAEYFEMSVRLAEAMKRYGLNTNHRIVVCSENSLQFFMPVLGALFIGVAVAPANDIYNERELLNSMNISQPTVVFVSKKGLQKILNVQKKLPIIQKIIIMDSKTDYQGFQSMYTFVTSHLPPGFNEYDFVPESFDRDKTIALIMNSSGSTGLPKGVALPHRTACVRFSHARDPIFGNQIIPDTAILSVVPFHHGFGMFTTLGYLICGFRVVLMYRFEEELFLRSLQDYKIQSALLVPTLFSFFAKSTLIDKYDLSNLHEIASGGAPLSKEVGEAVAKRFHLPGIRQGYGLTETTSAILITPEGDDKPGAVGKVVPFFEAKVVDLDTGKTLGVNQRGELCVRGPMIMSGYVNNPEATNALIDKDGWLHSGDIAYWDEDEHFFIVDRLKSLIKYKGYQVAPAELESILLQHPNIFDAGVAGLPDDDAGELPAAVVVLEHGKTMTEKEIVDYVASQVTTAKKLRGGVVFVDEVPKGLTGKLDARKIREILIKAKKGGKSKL

| Compound | Potency [1] | Potency [2] |
| --- | --- | --- |
| COc1ccc(S(=O)(=O)N2c3ccc(Cl)cc3[C@@](O)(c3ccccc3Cl)[C@H]2C(=O)N2CCC[C@@H]2C(N)=O)cc1OC | inactive | – |
| CCO[C@@H]1O[C@H](C(COCc2ccccc2)OCc2ccccc2)[C@H](OCc2ccccc2)[C@H]1O (stereo not given in full) | inactive | – |
| CC(=O)NCCCCCC(=O)O | inactive | – |
| O=c1[nH]c(=O)n([C@H]2C[C@H](O)[C@@H](CO)O2)cc1F | inactive | – |
| C[C@@H](O)[C@H]1C(=O)N2C(C(=O)O)=C([C@H]3CCCO3)S[C@H]12 | inactive | – |
| O=C(O)C1(C(=O)O)CCC1.[NH2-].[NH2-].[Pt+2] | inactive | – |
| NS(=O)(=O)c1cc2c(cc1Cl)NC(CC1CCCC1)NS2(=O)=O (stereo not given) | inactive | – |
| CCCCN1C[C@H](O)[C@@H](O)[C@H](O)[C@H]1CO | inactive | – |
| O=[N+]([O-])c1ccc(/C=N\O)o1 | inactive | – |
| C[C@H]1O[C@@H](O[C@H]2CC[C@@]3(C)[C@H](CC[C@@H]4[C@@H]3C[C@@H](O)[C@]3(C)[C@@H](C5=CC(=O)OC5)CC[C@]43O)C2)C[C@H](O)[C@@H]1O[C@H]1C[C@H](O)[C@H](O[C@H]2C[C@H](O)[C@H](O[C@@H]3O[C@H](CO)[C@@H](O)[C@H](O)[C@H]3O)[C@@H](C)O2)[C@@H](C)O1 | inactive | – |
| O=C(Oc1cccc2cccnc12)c1ccccc1 | inactive | – |
| O=S(=O)(O)c1ccc(O)cc1 | inactive | – |
| N[C@H](C(=O)O)[C@@H](O)c1ccc(O)c(O)c1 | inactive | – |
| COc1ccc(-c2cc(C(F)F)nn2-c2ccc(S(N)(=O)=O)cc2)cc1F | inactive | – |
| O=C(N/N=C/c1ccc([N+](=O)[O-])o1)c1ccc(O)cc1 | inactive | – |
| CCC(Cc1c(I)cc(I)c(N)c1I)C(=O)O (stereo not given) | inactive | – |
| CCN1CCCC(OC(=O)C(c2ccccc2)c2ccccc2)C1 (stereo not given) | 7.94 µM (active) | – |
| CN(C)CCOC(=O)C(c1ccccc1)C1(O)CCCC1 (stereo not given) | inactive | – |
| CCN(CC)CCOC(=O)C(Cc1cccc2ccccc12)CC1CCCO1 (stereo not given) | 7.94 µM (active) | – |
| C[C@]12CCC(=O)C=C1C=C[C@@H]1[C@@H]2CC[C@@]2(C)[C@H]1CC[C@@]21CCC(=O)O1 | inactive | – |
| CC[C@]12CCCN3CCc4c(n(c5ccccc45)C(=O)C1)[C@@H]32 | 0.447 µM (active) | – |
| CC(=O)Nc1ccc(S(=O)(=O)Nc2ccc([N+](=O)[O-])cc2)cc1 | inactive | inactive |

| Compound | Potency [1] | Potency [2] |
| --- | --- | --- |
| CCN1/C(=C/C=C/c2sc3ccccc3[n+]2CC)Sc2ccccc21 | 1.41 µM (active) | 12.8 µM (active) |
| CCN(CC)CCOc1ccc2c(c1)C(=O)c1cc(OCCN(CC)CC)ccc1-2 | inactive | inactive |
| CN(CCCN1c2ccccc2CCc2ccccc21)CC(=O)c1ccc(Cl)cc1 | 5.01 µM (active) | inactive |
| O=C(O)CCC(=O)Nc1ccc(S(=O)(=O)Nc2nccs2)cc1 | inactive | inactive |
| CNCCCCOc1ccccc1Cc1ccccc1 | 6.31 µM (active) | inactive |
| Cc1ccc2c(Br)cc(Br)c(O)c2n1 | inactive | inactive |
| NCc1ccccc1Sc1ccccc1CO | inactive | inactive |
| COc1ccccc1N1CCN(CCCCNC(=O)c2ccc(-c3ccc(C(C)=O)cc3)cc2)CC1 | 1.26 µM (active) | inactive |
| O=C(O)CCNC(=O)c1ccccc1 | inactive | inactive |
| CC(=O)Oc1ccc(C)cc1 | inactive | inactive |
| CCOC(=O)C(C#N)=C(c1ccccc1)c1ccccc1 | inactive | inactive |
| Cc1c(-c2ccccc2)oc2c(C(=O)OCCN3CCCCC3)cccc2c1=O | inactive | inactive |
| COc1ccc(CCN(C)CCCN2CCc3cc(OC)c(OC)cc3CC2=O)cc1OC | 7.94 µM (active) | inactive |
| CCCCNc1ccc(C(=O)OCCOCCOCCOCCOCCOCCOCCOCCOCCOC)cc1 | inactive | inactive |
| CC(=O)NC(=O)c1ccccc1O | inactive | inactive |
| Nc1ccc(S(=O)(=O)Nc2cnc3ccccc3n2)cc1 | inactive | inactive |
| Nc1ccc(S(=O)(=O)NCc2ccccc2)cc1 | inactive | inactive |
| COc1cc(C(=S)N2CCOCC2)ccc1O | inactive | inactive |
| O=C(CN1CCN(Cc2ccc3c(c2)OCO3)CC1)N1c2ccccc2Sc2ccccc21 | 2.51 µM (active) | inactive |
| CCOC(=O)Nc1ccc2c(c1)N(C(=O)CCN1CCOCC1)c1ccccc1S2 | inactive | inactive |
| CC(=O)N[C@@H](CCC(=O)O)C(=O)O | inactive | inactive |
